This is a sample that favours compounds with a hit; in the whole collection about 3.1% have one here.
Tau FP inhib – blocks human tau fibril formation measured by polarization. P10636. K18 P301L tau heparin fibrillization, Alexa594 FP, 6 h. Potency, µM (doses to about 57.7 µM), hits mostly inhibitors. hit rate 0.39% among 280,000. AID 1468; also: nearly all actives have a fitted effect of over 55% in size
Target sequence (P10636 561-689 P618L limits assumed): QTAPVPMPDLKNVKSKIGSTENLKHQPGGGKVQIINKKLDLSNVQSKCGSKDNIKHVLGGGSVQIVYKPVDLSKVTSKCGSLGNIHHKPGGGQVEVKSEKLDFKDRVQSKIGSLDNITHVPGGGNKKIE
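Recombinant K18 P301L […], labeled with Alexa 594 at 0.24 uM over 15 uM unlabeled; heparin inducer 20 uM final; 37 C, 6 hr; FP endpoint.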
GoLoco inh red – RGS12 GoLoco-Gai1 interaction inhibition; P63096; Gai1:RGS12 GoLoco peptide FP, rhodamine, 10 min; Potency, µM (top dose mostly 61.6 µM), actives largely listed as inhibitors; hit rate 0.44% among 230,000; active = well fitted inhibition curve with a large enough effect, not every such curve was filed as active; inactive = no such curve, though single readings can be large or run the other way; also: nearly all actives have a fitted effect of over 30% in size
Target sequence (P63096 whole entry, looked up): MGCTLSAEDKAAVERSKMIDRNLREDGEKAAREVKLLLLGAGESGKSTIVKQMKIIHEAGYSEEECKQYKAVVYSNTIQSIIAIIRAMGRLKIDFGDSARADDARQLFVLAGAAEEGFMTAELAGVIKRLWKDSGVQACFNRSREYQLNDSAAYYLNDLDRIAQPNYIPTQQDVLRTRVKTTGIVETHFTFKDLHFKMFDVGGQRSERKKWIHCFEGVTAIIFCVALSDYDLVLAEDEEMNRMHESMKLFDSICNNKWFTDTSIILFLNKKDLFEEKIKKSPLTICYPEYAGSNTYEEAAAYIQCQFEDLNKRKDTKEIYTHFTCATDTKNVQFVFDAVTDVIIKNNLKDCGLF
Tau fibril ThT – blocks human tau fibril formation measured by thioflavin T | P10636 | Potency, µM (doses to about 57.4 µM), hits mostly inhibitors | recombinant tau K18 P301L, heparin-induced fibrillization, ThT fluorescence | AID 1460 | hit rate 2.1% among 270,000; also: nearly all actives have a fitted effect of over 55% in size
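ThT emission at 510 nm, taken 1 hr after adding 30 uM dye, quantifies aggregates formed when 20 uM heparin acts on human tau K18 P301L for 6 hr at 37 C.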
TexasRed fluor – Texas Red fluorescence interference in TRb-SRC2 counter-screen; TRb/SRC2 Texas Red total fluorescence interference; Potency, µM (top dose mostly 106 µM); hit rate 0.29% among 280,000; active = well fitted curve in either direction with a large enough effect; inconclusive = small, poorly fitted or top-dose-only effect
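Flags fluorescent or light-absorbing compounds by total fluorescence, S + 2P, at 555 nm excitation and 632 nm emission. Mixture: 20 nM Texas Red SRC2 peptide, 0.6 uM human TRb LBD, 1 uM T3, 5% DMSO; compound exposure 5 h at ambient temperature.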
TRb SRC2 PPI – disrupts binding of human TR beta to SRC2 | P10828 | TRbeta-SRC2 peptide binding, fluorescence polarization; receptor liganded with 1 µM T3 | Potency, µM (titrated, usually from 106 µM), hits mostly inhibitors | hit rate 0.065% among 280,000 | AID 1469; also: nearly all actives have a fitted effect of over 50% in size
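Decrease in fluorescence polarization of 20 nM Texas Red SRC2 coactivator peptide flagged inhibition of its binding to 0.6 uM TRb LBD; 1 uM T3 included, incubation 5 hr, ex 555/em 632 nm.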
Tau fluor cs – counter-screen for tau fibril formation inhibitors. tau K18 P301L (four-repeat tau fragment) Alexa594 fluorescence, heparin fibrillization. Potency, µM (top dose mostly 57.7 µM). hit rate 0.93% among 280,000; also: nearly all actives have a fitted effect of over 55% in size
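Human K18 P301L tau (15 uM unlabeled plus 0.24 uM Alexa 594-labeled, final) in 100 mM sodium acetate pH 7 was mixed with compound and 20 uM heparin and incubated 6 hr at 37 C.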
Large screens that a line does not name were inactive; [ ] = dose if it differs, or a comment. Unless noted, calls follow the shape of the dose curve; as a rule, active = well fitted curve in the direction sought with a large enough effect; inconclusive = small, poorly fitted or top-dose-only effect, or another doubt; inactive = no such curve, though single readings can be large; an effect the other way counts as inactive or inconclusive.

CC1=NN(C(N)=S)C(=O)C1N=Nc1ccccc1C (centres undefined)	Tau fibril ThT 10µM
FC(F)(F)c1cccc(N2Cc3ccccc3C2)c1	none
NC(Cc1ccc(O)c(O)c1)C(=O)O (centres undefined)	Tau FP inhib 25µM, Tau fibril ThT 11µM, Tau fluor cs 18µM[quencher]
COc1cc(OC)cc(-c2nnc(Sc3ccc(C=O)cc3[N+](=O)[O-])o2)c1	Tau fibril ThT 25.1µM, TRb SRC2 PPI inconclusive, Tau fluor cs inconclusive
Cn1c(=O)c2c(nc(NN=C3CCCC3)n2C)n(C)c1=O	Tau FP inhib inconclusive, Tau fibril ThT 22µM, Tau fluor cs 22µM[quencher]
COCCCNC(=O)Nc1ccc(Br)cc1Cl	none
Cc1ccc(-c2nn(C)c(=O)c3ccccc23)cc1CO	none
CCN(CC)S(=O)(=O)c1ccc(NC(=O)c2ccc(Cl)nc2)cc1	none (no result: Tau fibril ThT)
Oc1ccccc1/C=N/c1c(-c2ccco2)nc2ccccn12	Tau FP inhib inconclusive, Tau fibril ThT 22µM, TRb SRC2 PPI inconclusive, Tau fluor cs 22µM[quencher]
COc1cc(/C=C2\C(=O)N(c3ccc(S(N)(=O)=O)cc3)N=C2C)ccc1OC(=O)c1ccco1	Tau fibril ThT inconclusive, Tau fluor cs inconclusive
N#C/C(=C\C1=C(N2CCOCC2)C(=C\c2ccc(Cl)cc2)/CC1)C(=O)Nc1ccccc1F	Tau FP inhib inconclusive, Tau fibril ThT inconclusive, TexasRed fluor 50.1µM[fluorescent], TRb SRC2 PPI 39.8µM
CCOC(=O)C1=C(C)c2ccccc2OC1(CC)C(=O)OCC (centres undefined)	none
COc1ccc(NC(=O)c2cc(S(=O)(=O)N3CCCCC3)cn2C)cc1Cl	none (no result: GoLoco inh red)
Cc1cccc(C)c1-n1c(C)cc(/C=N\Nc2ccc([N+](=O)[O-])cn2)c1C	Tau FP inhib inconclusive, Tau fibril ThT 5µM, Tau fluor cs inconclusive
O=C(Nc1cccc(C(F)(F)F)c1)c1ccc2nc(-c3ccco3)c(-c3ccco3)nc2c1	Tau FP inhib inconclusive, Tau fibril ThT 14µM, TexasRed fluor 8.9µM[quencher], TRb SRC2 PPI inconclusive, Tau fluor cs 16µM[quencher]
Cc1ccc(CNC(=O)c2ccc(CSCc3ccc(C)cc3)o2)cc1	none (no result: GoLoco inh red)
CC1=NN(C(N)=S)C(=O)C1N=Nc1c(C)cc(C)cc1C (centres undefined)	Tau fibril ThT 4.47µM
O=C(O)c1ccc(N/N=C2/CCCc3ccccc32)cc1	Tau fibril ThT inconclusive
N#CCCN1CCCc2cc(N=Nc3ccc(C(F)(F)F)cc3)ccc21	Tau FP inhib inconclusive, Tau fibril ThT 3.55µM, Tau fluor cs 8.91µM[quencher]
CN(CCO)c1nc(N)c2c(N)nc3c(c2c1C#N)CC(=O)N3C1CCCC1	Tau FP inhib inconclusive, Tau fibril ThT 28.2µM, TRb SRC2 PPI inconclusive, Tau fluor cs inconclusive
O=C(C1=C[C@@H]2[C@H]3C(=O)N(c4cccc(Cl)c4)C(=O)[C@H]3[C@@H](C(=O)c3ccc(Cl)cc3)N2C=C1)c1ccccc1	Tau fibril ThT inconclusive
COCCCNC(=O)C1CCN(C(=O)c2cc3sccc3n2Cc2ccc(Cl)cc2)CC1	Tau fibril ThT inconclusive, TexasRed fluor inconclusive (no result: GoLoco inh red)
Cc1ccc(-c2cc3ncc4c(n3n2)-c2cc(F)ccc2OC4)cc1	TexasRed fluor 25µM[quencher] (no result: GoLoco inh red)
CCOC(=O)c1c(NC(=O)C2CC2)sc(C)c1CC	Tau FP inhib inconclusive, Tau fibril ThT 28.2µM
N#C/C(=C(/O)c1cc2ccccc2o1)c1nc2ccccc2s1	Tau FP inhib inconclusive, Tau fibril ThT 6.31µM, Tau fluor cs inconclusive
CCCCC(=O)/C=C/n1c(=S)oc2ccccc21	Tau FP inhib inconclusive, Tau fibril ThT 14µM
CCCC(=O)N1CCN(c2ccc([N+](=O)[O-])c(NC(C)c3ccccc3)c2)CC1 (centres undefined)	Tau fibril ThT 14µM
CCN1/C(=C/c2ccc3cc(C)ccc3[n+]2CC)Sc2cc(C)ccc21	Tau FP inhib inconclusive, Tau fibril ThT 14.1µM, Tau fluor cs inconclusive
O=C(Nc1ccc(F)cc1)c1cccnc1NCCc1ccccc1	Tau FP inhib 13µM, Tau fluor cs inconclusive
Cc1ccc(N=Nc2c(O)ccc3ccccc23)c([N+](=O)[O-])c1	none (no result: Tau FP inhib, GoLoco inh red, Tau fibril ThT, Tau fluor cs)
CCN1CCN(c2oc(-c3ccc(COc4ccccc4C)o3)nc2C#N)CC1	TexasRed fluor 28.2µM[quencher] (no result: GoLoco inh red)
CCCCCCCCOC(=O)c1c(CSC(=N)N)n(C)c2cc(Br)c(OC(C)=O)cc12	Tau fibril ThT inconclusive, Tau fluor cs inconclusive
C/C(=C\C(=S)Nc1ccccc1)Nc1ccc2ccccc2c1	Tau FP inhib inconclusive, Tau fibril ThT 12.6µM, Tau fluor cs inconclusive
O=[n+]1c2c(n([O-])c3c1CCC3)CCCC2	none
COc1ccc(C(=O)Nc2ccccc2C(=O)N/N=C/c2cccc3ccccc23)cc1	Tau FP inhib inconclusive, Tau fluor cs inconclusive
CC1=NN(c2ccccc2)C(=O)/C1=C\c1sccc1C	Tau fibril ThT inconclusive
O=S1(=O)N=C(Nc2cccc(C(F)(F)F)c2)c2ccccc21	Tau FP inhib inconclusive (no result: GoLoco inh red)
COC(=O)CN(C)C1CC(=O)N(c2ccc(Cl)cc2)C1=O (centres undefined)	none
CC/C=C\C/C=C\C/C=C\CCCCCCCCCCCC(=O)O	Tau fibril ThT inconclusive
CN(CCO)c1ncnc2nc[nH]c12	none
COC(=O)c1cc(OC)c(OC)cc1NCC(=O)Nc1cccc(C(F)(F)F)c1	Tau FP inhib inconclusive, Tau fibril ThT inconclusive, Tau fluor cs 17.8µM[quencher]
CCOc1cc(CNc2ccc(N3CCCCC3)cc2)cc(Br)c1OCC(=O)NC(C)(C)C	Tau fibril ThT inconclusive
O=[N+]([O-])c1cccnc1N1CCC(c2cc(-c3ccc(Cl)cc3Cl)n[nH]2)CC1	Tau fibril ThT 13µM, Tau fluor cs inconclusive
O=C(Nc1ccc(F)c(Cl)c1)c1cc(S(=O)(=O)NCc2ccc3c(c2)OCO3)ccc1F	Tau FP inhib inconclusive, Tau fluor cs inconclusive (no result: GoLoco inh red)
CCN(CC)c1ccc(NC(=O)CCCCCN2C(=O)c3ccccc3C2=O)cc1	Tau FP inhib inconclusive, GoLoco inh red 22.4µM, Tau fibril ThT inconclusive
O=C(NCc1ccc(Cl)cc1)c1cnccn1	none
CN1C(=O)/C(=C2\SC(N3CCCCCC3)=NC2=O)c2ccccc21	Tau fibril ThT 12.6µM, Tau fluor cs inconclusive
O=C(CSc1n[nH]c(-c2ccccc2Cl)n1)NCc1cccc(C(=O)O)c1	none
CC1N(C)c2cc(NC(=O)c3ccco3)ccc2C1(C)C (centres undefined)	Tau FP inhib inconclusive, Tau fibril ThT inconclusive, TexasRed fluor 45µM[fluorescent], TRb SRC2 PPI inconclusive, Tau fluor cs 28µM[fluorescent]
O=C(Nc1cccc(C(F)(F)F)c1)c1cccnc1NCCc1ccccc1	Tau FP inhib 14µM, Tau fluor cs inconclusive

Screening results as filed in PubChem BioAssay.
